Shown are actives, neighbours in structure and some others; about 18% of the full set was active somewhere.
TDP1 inh = blocks human tyrosyl-DNA phosphodiesterase 1 | Q9NUW8 | recombinant TDP1, AlphaScreen DNA substrate cleavage | Potency, µM (series often up to 130 µM), without a hit: at the highest dose activity change, negative = inhibition, usual class: inhibitors | 0.28% of 350,000 active | AID 485290; also: potency is read from the fitted curve at half-maximal effect; nearly all actives have a fitted effect of over 40% in size
Target sequence (Q9NUW8 whole entry, looked up): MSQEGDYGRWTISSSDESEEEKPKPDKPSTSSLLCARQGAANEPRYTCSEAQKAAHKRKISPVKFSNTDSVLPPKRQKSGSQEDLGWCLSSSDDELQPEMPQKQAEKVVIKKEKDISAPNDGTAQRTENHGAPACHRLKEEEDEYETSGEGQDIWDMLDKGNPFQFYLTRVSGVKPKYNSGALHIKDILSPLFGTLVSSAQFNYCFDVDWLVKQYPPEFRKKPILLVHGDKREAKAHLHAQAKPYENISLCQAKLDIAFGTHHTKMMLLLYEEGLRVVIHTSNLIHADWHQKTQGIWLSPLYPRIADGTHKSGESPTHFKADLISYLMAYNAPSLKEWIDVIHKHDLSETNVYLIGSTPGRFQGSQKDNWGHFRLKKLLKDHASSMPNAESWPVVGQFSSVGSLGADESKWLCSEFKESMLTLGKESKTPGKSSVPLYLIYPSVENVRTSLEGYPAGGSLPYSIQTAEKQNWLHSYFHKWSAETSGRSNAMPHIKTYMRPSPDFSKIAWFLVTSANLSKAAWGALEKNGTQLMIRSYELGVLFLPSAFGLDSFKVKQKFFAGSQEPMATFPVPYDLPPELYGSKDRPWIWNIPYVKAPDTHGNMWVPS
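AlphaScreen read-out: signal falls as enzyme removes the 3' tyrosine-FITC from a 5'-biotinylated DNA oligo (15 nM, 5 min, RT). Enzyme was E. coli-made recombinant Tdp1 at 1 nM, exposed to compound for 15 min beforehand; beads 10 ug/ml, 10 min.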
Six1-Eya2 blk = blocks human Six1 binding to Eya2. activity change, % (concentration not given with the values). 0.56% of 360,000 active. AlphaScreen GST-Six1/His-Eya2 binding, biochemical; hits give low values. Q15475+O00167; in the data active = activity change below about -65%; inconclusive = mostly about -30% to -63%
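Homogeneous AlphaScreen proximity assay pairing GST-Six1 with His-tagged Eya2 (added as 5X mix: 250 nM and 500 nM) in 50 mM Tris pH 8.0, 300 mM NaCl, 1 mM TCEP. Glutathione donor and nickel acceptor beads; 1 h, 37 °C, dark.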
DT40 TDP1 CPT = growth inhibition of DT40 Tdp1-/-;hTDP1 cells with camptothecin (screen for TDP1 inhibitors) | chicken DT40 Tdp1-/-;hTDP1 cells + 20 nM CPT, ATP luminescence, 48 h | Potency, µM (doses to about 46.2 µM), without a hit: at the highest dose activity change, negative = growth inhibition, hits mostly inhibitors | 12% of 420,000 active; also: potency is read from the fitted curve at half-maximal effect; nearly all actives have a fitted effect of over 55% in size
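Chicken DT40 Tdp1-/- cells complemented with human TDP1, 400 cells/well, exposed to compounds plus 20 nM camptothecin for at least 48 h at 37 C; viability read as ATP content by CellTiter-Glo luminescence.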
TDP1 cell noCPT = qHTS for Inhibitors of human tyrosyl-DNA phosphodiesterase 1 (TDP1): qHTS in cells in absence of CPT; DT40 Tdp1-/- hTDP1 cells, no CPT, ATP luminescence, 48 h; Potency, µM (titrated, usually from 46.2 µM), for the others: at the top dose activity change, negative = growth inhibition, actives largely listed as inhibitors; 15% of 420,000 active; AID 686978, 2013; also: potency is read from the fitted curve at half-maximal effect; nearly all actives have a fitted effect of over 55% in size
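Cells were dispensed at 400 per well, compounds added by pin tool, plates incubated ≥48 hr at 37 °C, then CellTiter-Glo added for 30 min at room temperature before luminescence reading. Line: DT40 Tdp1-/- complemented with hTDP1; camptothecin omitted.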
CtBP-E1A inh = blocks the CtBP interaction with E1A; AID 651724; AlphaScreen GST-E1A/His-CtBP binding, 1536-well; hits give low values; 0.49% of 340,000 active; activity change, % (concentration not given with the values); in the data active = activity change below about -65%; inconclusive = mostly about -30% to -63%
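Steps: dispense buffer (Tris pH 8.0, NaCl 300 mM, TCEP 1 mM, BSA, Tween 20); add 5X protein mix (GST-E1A, His-CtBP, 125 nM each); pin 23 nL compound; 2 h at 37 °C, dark; add 5X beads (50 ug/mL); 1 h; read.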
IL-1B inflam inh = inflammasome signaling inhibition, IL-1 beta readout. AID 743279. 4.7% of 360,000 active. THP-1 LPS/ATP IL-1B secretion, AlphaLISA, 16 h; hits give low values. activity change, % at 57.5 µM; in the data active = activity change below about -50%; inconclusive = mostly about -30% to -49%
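Secreted IL-1B measured by AlphaLISA bead assay after 16 h compound exposure of THP-1 cells; compounds (final up to 57.5 uM) added 1 h before LPS (250 ng/mL) and ATP (1.25 mM) stimulation; lower signal means less secretion.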
Active calls of the source: *; ? = inconclusive; / = not tested or not shown; [ ] = dose if it differs, or a comment. Unless noted, calls follow the shape of the dose curve; as a rule, active = well fitted curve in the direction sought with a large enough effect; inconclusive = small, poorly fitted or top-dose-only effect, or another doubt; inactive = no such curve, though single readings can be large; an effect the other way counts as inactive or inconclusive. % is scaled to controls: 0 for no effect and ±100 for the full control effect.

SMILES	TDP1 inh	Six1-Eya2 blk	DT40 TDP1 CPT	TDP1 cell noCPT	CtBP-E1A inh	IL-1B inflam inh
CC(C)CSc1ccccc1NC(=O)c1sc2nc(-c3ccncc3)ccc2c1N	/	/	5.8µM*	7.31µM*	/	/
COc1cc(OC)c(NC(=O)C(c2ccccc2)N2Cc3ccccc3C2=O)cc1Cl (configuration not stated)	3.7%	/	?	-23.3%	/	/
C/C(=N/NC(=O)c1cc2ccccc2cc1O)c1ccco1	-0.5%	5.8	25.9µM*	13µM*	1.2	0.0
CCOC(=O)c1c(NC(=O)CN2C(=O)NC3(CCC(C)CC3)C2=O)sc(C)c1-c1ccc(C)cc1 (configuration not stated)	8.2%	-3.5	20.6µM*	18.4µM*	3.3	26.2
NC(=O)Cc1nc(-c2ccccc2)cs1	4.7%	11.7	0.7%	5.4%	8.9	-1.7
O=C(NC1CCCCC1)c1n[nH]c2c1CCCCC2	1.0%	1.5	?	?	8.7	-16.2
CCn1c(=O)n(CC)c2cc(N3CCCC3)c(NC(=O)c3ccc(F)cc3)cc21	6.0%	2.5	23.1µM*	18.4µM*	-2.7	48.7
N#CC1=C(SCC(=O)NCc2ccccc2)NC(=O)CC1c1ccco1 (configuration not stated)	2.8%	-0.3	?	23.1µM*	1.0	-19.4
O=C(COC(=O)CSc1ccc(Br)cc1)NCc1ccco1	/	-7.0	-19.5%	-0.9%	1.3	8.7
CCOc1ccc(S(=O)(=O)N2CCC(C(=O)N3CCN(Cc4ccccc4)CC3)CC2)cc1	2.1%	17.7	?	?	0.0	-10.7
O=C(NCCCN1CCOCC1)c1cc(-c2ccc(Cl)s2)nc2ccccc12	/	-2.6	?	?	-3.7	-77.6*
Cc1cccc(C)c1NC(=O)C1(C)CSCC(=O)N1CC(C)C (configuration not stated)	/	12.2	4.0%	-3.6%	0.0	16.1
CCS(=O)(=O)Nc1cc2c3c(c1)CCN3C(=O)CC2	/	-4.9	7.5%	-1.5%	/	17.2
CCCCCCCCN1C(=O)[C@H](CC(=O)NCc2ccc(OC)c(OC)c2)C[C@@]2(C(=O)OCC)CCC=C12	/	-11.4	?	20.6µM*	2.0	-76.9*
CC1(C)Cc2nc3oc4c(=O)n(CC(=O)Nc5ccc(Cl)cc5)cnc4c3cc2CO1	5.2%	9.3	-10.6%	?	8.4	30.8
Cc1c(C)n(Cc2ccc(F)cc2)c2ccc(C(=O)N3CCN(c4ccc(Cl)cc4)CC3)cc12	5.3%	/	18.4µM*	?	/	/
Cc1ccc(NC(=O)NCc2ccc3c(c2)OCO3)cc1C	/	7.3	5.1%	-22.8%	2.4	-62.7*
CCn1cc(CN2CCN(CCC(C)C)C(CCO)C2)c2ccccc21 (configuration not stated)	/	-3.2	?	?	/	5.2
CC(C)C[C@@H](COCc1ccc(F)cc1)N1CCN(C(=O)c2cccc(C(F)(F)F)c2)CCC1=O	/	0.1	?	?	-0.1	-13.1
CCOc1cccc(CN2CCC(N3CCC(C(=O)NCC4CCCO4)CC3)CC2)c1 (configuration not stated)	2.7%	-0.4	-18.0%	18.5%	-2.1	3.4
NC(=O)N/N=C/c1ccc2cccc(OCc3ccccc3)c2n1	/	-6.9	3.0%	?	0.1	/
O=C(COc1ccccc1F)Nc1ccc2nc(SCC(=O)N3CCOCC3)sc2c1	1.6%	/	18.4µM*	11.6µM*	/	/
Cn1nc(-c2cccnc2)nc2c(=O)n(C)c(=O)nc1-2	1.2%	/	1.12µM*	1.26µM*	/	/
COc1cc(NC(=O)Cn2nc(Cc3cccnc3)c3ccccc3c2=O)cc(OC)c1OC	3.8%	2.2	0.5%	3.1%	-7.5	5.5
Cc1ccc(-n2ncc(C(=O)N3CCN(C4CCCCC4)CC3)c2C2CCN(C(=O)OC(C)(C)C)CC2)cc1C	-4.2%	/	8.2µM*	7.31µM*	/	/
C#CCOCCOCCOCCNc1nc(N2CCN(C(=O)CCCCCCCCCCNC(=O)[C@@H](CCSC)n3cc(CCO)nn3)CC2)nc(N2CCN(C(=O)CCCCCCCCCCNC(=O)[C@@H]([C@H](C)O)n3cc(C)nn3)CC2)n1	-1.1%	-7.8	6.51µM*	9.2µM*	1.0	?
C[C@@H](c1ccccc1)N1C[C@H]2CCCN2c2cc(Br)ccc2S1(=O)=O	0.0%[56.1 µM]	-1.5	18.4µM*	?	0.6	0.0

Screening results as filed in PubChem.
